Drawing on PubChem BioAssay (EPA / NIEHS), this text covers outcome and AC50 for 21 compounds.

For orientation: AC50 means the concentration giving half of the maximal activity seen.

Results filed as inconclusive are left out. Calls of active or inactive are those of the source. Rule for the calls, unless noted: active = hit-call score of the fitted dose curve at least 0.9, where 1 is the maximum; inconclusive = response in the unintended direction; inactive = score below 0.9.

The nature of assay [1]: CEETOX_H295R_MTT_cell_viability: Viability Assessment in the CeeTox HT-H295R MTT Assay (AID 2283718; active = hit-call score of the fitted dose curve at least 0.9, where 1 is the maximum; inactive = score below 0.9;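 for AC50: curve fitted both ways so AC50 may mark viability loss or gain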). In outline:
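Human H295R adrenal cells, prestimulated 48 h with 10 uM forskolin, were exposed 48 h to chemicals in 0.1% DMSO. Viability was measured in the same wells by MTT (0.5 mg/ml, 4 h, 37 C), absorbance 570/650 nm, as percent of controls.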

Assay [2] is described as follows: Tanguay_ZF_120hpf_ActivityScore_legacy: (Legacy) Oregon State University Tanguay Lab 120 Hour Post-fertilization zebrafish Assay Score for Activity (AID 2283742).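 For AC50: dechorionated Tropical 5D wild-type zebrafish embryos held singly per well; static exposure from 6 hpf until 120 hpf at 28 °C.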 The essentials: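 Dechorionated Tropical 5D embryos, one per well from 6 hpf, statically exposed to 120 hpf at 28 °C in 0.64% DMSO. Mortality and malformations scored binary by brightfield microscopy; activity score combines 18 endpoints, fitted positively versus DMSO.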

A short description of assay [3]: STM_H9_OrnithineISnorm_perc: Stemina devTOX quickPredict H9 human embryonic stem cell (hESC)-based Assay for Ornithine (ORN) Metabolite Biomarker, Normalized (AID 2283712; active = hit-call score of the fitted dose curve at least 0.9, where 1 is the maximum; inactive = score below 0.9;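 note: ornithine released into spent medium during last day measured by mass spectrometry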). The essentials:
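H9 human embryonic stem cells kept pluripotent receive test chemical over 72 h, refreshed daily by media exchange. Media from the closing 24 h is deproteinized and analysed by UPLC-HRMS on an amide column; ornithine signal is scaled to labelled standard and vehicle.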

A short description of assay [4]: STM_H9_CystineISnorm_perc: Stemina devTOX quickPredict H9 human embryonic stem cell (hESC)-based Assay for Cystine (CYSS) Metabolite Biomarker, Normalized (AID 2283713; active = hit-call score of the fitted dose curve at least 0.9, where 1 is the maximum; inactive = score below 0.9). The essentials: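 H9 hESC, pluripotent; compound 72h, re-dosed q24h with medium change. Last-24h medium → 40% acetonitrile deproteinization → UPLC-HRMS. CYSS area / C13-CYSS standard, then % of 0.1% DMSO median.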

Assay [5] can be described thus: STM_H9_OrnCyssISnorm_ratio: Stemina devTOX quickPredict H9 human embryonic stem cell (hESC)-based Assay for Ornithine (ORN):Cystine (CYSS) Ratio (AID 2283714). The essentials:
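Undifferentiated H9 hESCs exposed 72 h, media and compound replaced every 24 h; final 24-h conditioned media deproteinized and analysed by UPLC-HRMS against C13 spike-ins. Value is the internal-standard-normalized ORN/CYSS ratio versus 0.1% DMSO.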

In assay [6] the target is Luciferin 4-monooxygenase (Photinus pyralis) (UniProt P08659). In words: CCTE_Simmons_QuantiLum_inhib_2: CCTE's Firefly Luciferase Inhibition Assay, Simmons Lab (AID 2283767). The essentials: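 Luminescence loss relative to DMSO vehicle defines inhibition; detection reagent containing 150 uM D-luciferin and 147 uM dATP (final, pH 7.8) is injected immediately before each read. Enzyme is preincubated with an 8-point titration (5 nM–87.5 uM final) for 30 min at 37C.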
Luciferin 4-monooxygenase (Photinus pyralis), sequence (P08659 whole entry, looked up): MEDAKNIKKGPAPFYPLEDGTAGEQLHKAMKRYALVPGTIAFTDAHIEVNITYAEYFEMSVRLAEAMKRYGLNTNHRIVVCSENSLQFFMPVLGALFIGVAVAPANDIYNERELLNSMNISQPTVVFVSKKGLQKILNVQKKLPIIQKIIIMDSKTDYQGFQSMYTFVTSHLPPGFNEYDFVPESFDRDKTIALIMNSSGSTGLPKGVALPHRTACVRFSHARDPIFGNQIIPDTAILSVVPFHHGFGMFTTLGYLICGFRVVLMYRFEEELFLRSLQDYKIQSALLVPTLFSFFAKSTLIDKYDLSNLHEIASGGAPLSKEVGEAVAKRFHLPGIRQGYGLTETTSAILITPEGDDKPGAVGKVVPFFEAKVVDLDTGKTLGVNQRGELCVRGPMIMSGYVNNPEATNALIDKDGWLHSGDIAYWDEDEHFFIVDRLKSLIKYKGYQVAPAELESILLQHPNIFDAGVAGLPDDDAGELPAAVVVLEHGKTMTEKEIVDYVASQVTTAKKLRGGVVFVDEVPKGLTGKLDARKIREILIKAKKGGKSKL

Read-out in assay [7]: xenobiotic metabolism (CYP1A1), CYP1A1 (gene 1543)
In words: CLD_CYP1A1_48hr: CellzDirect (CLD) Gene Expression Assay for xenobiotic metabolism (CYP1A1) at 48 hours (AID 2283705). The essentials:
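Primary human hepatocytes from two donors dosed daily for two days at multiple concentrations, 0.2% DMSO vehicle; CYP1A1 mRNA induction at 48 h by qNPA chemiluminescence. Cytotoxicity noted by phase-contrast morphology.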

Read-out in assay [8]: organic anion transporter (SLCO1B1), SLCO1B1 (gene 10599)
The assay can be described thus: CLD_SLCO1B1_48hr: CellzDirect (CLD) Gene Expression Assay for organic anion transporter (SLCO1B1) at 48 hours (AID 2283707). The essentials:
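Primary human hepatocytes from two donor preparations dosed daily for two days with multiple concentrations, 0.2% DMSO vehicle. SLCO1B1 mRNA at 48 h by quantitative nuclease protection assay, chemiluminescence; gain-of-signal fitted versus DMSO.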

Read-out in assay [9]: alkyl and aryl transferase (GSTA2), GSTA2 (gene 2939)
In words: CLD_GSTA2_48hr: CellzDirect (CLD) Gene Expression Assay for alkyl and aryl transferase (GSTA2) at 48 hours (AID 2283708).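 Note: active means mRNA induction above DMSO vehicle baseline.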 The essentials:
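Primary human hepatocytes dosed daily for two days (0.2% DMSO vehicle), harvested at 48 h. GSTA2 mRNA induction measured by quantitative nuclease protection assay with chemiluminescent imaging, fitted for gain of signal relative to DMSO.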

Read-out in assay [10]: glucuronosyltransferase (UGT1A1), UGT1A1 (gene 54658)
In words: CLD_UGT1A1_48hr: CellzDirect (CLD) Gene Expression Assay for glucuronosyltransferase (UGT1A1) at 48 hours (AID 2283709).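 Note: actives increase expression relative to DMSO so potency refers to induction.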 In outline: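 Human primary hepatocytes dosed daily for two days (0.2% DMSO vehicle), harvested at 48 h. UGT1A1 mRNA induction measured by quantitative nuclease protection assay with chemiluminescence; gain of signal versus DMSO; cytotoxicity flagged from morphology.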

Read-out in assay [11]: sulfotransferase (SULT2A), SULT2A1 (gene 6822)
The assay can be described thus: CLD_SULT2A_48hr: CellzDirect (CLD) Gene Expression Assay for sulfotransferase (SULT2A) at 48 hours (AID 2283710).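 Note: hits raise SULT2A1 transcript above the 0.2% DMSO vehicle baseline.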 The essentials: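 Primary human hepatocytes (two donor preparations) dosed daily for two days with chemicals at multiple concentrations, vehicle 0.2% DMSO; SULT2A1 mRNA induction at 48 h by quantitative nuclease protection assay, chemiluminescent read-out, fitted for gain of signal versus DMSO.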

Read-out in assay [12]: Glyceraldehyde-3-phosphate dehydrogenase (Homo sapiens) (UniProt P04406)
In words: CLD_GAPDH_48hr: CellzDirect (CLD) Gene Expression Assay for Baseline Control (Glyceraldehyde 3-phosphate dehydrogenase) at 48 hours (AID 2283706).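 Note: active means higher GAPDH mRNA than DMSO vehicle.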 In outline: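 Primary human hepatocytes dosed daily for two days with fresh chemical at multiple concentrations, 0.2% DMSO vehicle; GAPDH mRNA measured at 48 h by quantitative nuclease protection assay with chemiluminescence, fitted upward relative to DMSO as background control.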

The nature of assay [13]: ArunA_CellTiter_hNC: Viability Assessment in the ArunA Biomedical's Oris Neural Crest (hNC) Cell Migration Assay (AID 2283752). In outline: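 Cell titer was measured with the CellTiter Aqueous One reagent after 72 h of chemical dosing. Cells were H9-derived embryonic neural crest stem cells seeded on Matrigel, 60,000 per well, and given 16 h at 37C beforehand.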
A short description of assay [14]: ArunA_CellTiter_hNP: Viability Assessment in the ArunA Biomedical's Oris Neural Crest (hNC) Cell Migration Assay (AID 2283753). In outline: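 H9-derived hNP1 neuroprogenitors, 60,000/well on Matrigel, cultured 16 h, then 72 h chemical exposure in test medium. Cell titer via CellTiter Aqueous One; positive-direction fit vs DMSO.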
A short description of assay [15]: ArunA_Migration_hNP: ArunA Biomedical's Oris Neuroprogenitor (hNP) Cell Migration Assay (AID 2283754). In outline: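 Human H9-derived hNP1 neuroprogenitors on Matrigel with LIF/bFGF, plated around seeding stoppers for 16 h at 37C; stoppers removed at start of 72 h chemical exposure. Calcein-AM staining, fluorescence 494/517 nm in detection zone; loss-of-signal vs DMSO; cytochalasin D control.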

Assay [16] can be described thus: ArunA_Migration_hNC: ArunA Biomedical's Oris Neural Crest (hNC) Cell Migration Assay (AID 2283755). In outline:
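Human H9-derived neural crest stem cells, 60,000/well on Matrigel, 16 h at 37C, then 72 h chemical exposure after seeding-stopper removal. Migration into detection zone read as calcein-AM fluorescence (ex494/em517), relative to DMSO.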

In assay [17] the test system is chicken Androgen Receptor (AR), gene 422165. In words: ATG_chAR_XSP1: Attagene TRANS-FACTORIAL Multi-Species (XSP1) HepG2 Assay for chicken Androgen Receptor (AR) (AID 2283768). The essentials:
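HepG2 cells transiently transfected with multiplexed GAL4-UAS reporter units expressing chimeric chicken AR-Gal4; 3 nM 6-alpha-fluorotestosterone for partial AR stimulation; 24 h after dosing, reporter mRNA by RT-PCR and capillary electrophoresis, gain-of-signal versus DMSO.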

Read-out in assay [18]: HMG-CoA synthase (HMGCS2), HMGCS2 (gene 3158)
In words: CLD_HMGCS2_48hr: CellzDirect (CLD) Gene Expression Assay for HMG-CoA synthase (HMGCS2) at 48 hours (AID 2283711). In outline: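 Primary human hepatocytes from two donors dosed daily for two days, 0.2% DMSO vehicle. HMGCS2 mRNA measured 48 h after dosing by quantitative nuclease protection assay with chemiluminescent read-out; induction fitted relative to DMSO, cytotoxicity flagged by microscopy.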

Glyceraldehyde-3-phosphate dehydrogenase (Homo sapiens), sequence (P04406 whole entry, looked up): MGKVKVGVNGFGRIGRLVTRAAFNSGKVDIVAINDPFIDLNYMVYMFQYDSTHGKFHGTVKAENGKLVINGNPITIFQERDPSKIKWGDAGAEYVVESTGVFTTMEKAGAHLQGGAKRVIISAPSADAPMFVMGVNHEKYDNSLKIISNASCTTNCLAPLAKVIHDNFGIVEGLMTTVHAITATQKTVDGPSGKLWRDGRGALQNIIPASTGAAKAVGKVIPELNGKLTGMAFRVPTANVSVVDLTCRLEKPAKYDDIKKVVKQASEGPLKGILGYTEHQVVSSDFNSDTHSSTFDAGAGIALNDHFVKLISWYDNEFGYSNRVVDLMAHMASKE

`c1cc2ccc3cccc4ccc(c1)c2c34`: the outcome in [1] and in [2] was inactive.

Consider `Nn1cnnc1`, for which, in assay [3], the AC50 is 0.037 µM (active). Further, the outcome in assay [4], in assay [5] and in assay [2] was inactive.

Consider `Sc1ccccc1`, for which the result in assay [5] and in assay [6] was inactive.

For `CCC(C)(CC)c1cc(NC(=O)c2c(OC)cccc2OC)on1`, the AC50 in assay [7] is 3.98 µM (active); in assay [10] it was 0.498 µM (active); in [11] it was 3.78 µM (active); in assay [1], 43 µM (active). Moreover, the result in assay [8], in assay [9] and in assay [2] was inactive.

For the compound `Cc1cccc(C)c1N`, the result in assay [1] and in assay [2] was inactive.

For `CCC(=O)O[C@H]1CC[C@H]2[C@@H]3CCC4=CC(=O)CC[C@]4(C)[C@H]3CC[C@]12C`, the AC50 in [3] was 29.5 µM (active); in assay [4] it was 20.6 µM (active); in assay [5], 28.6 µM (active); in assay [1] it was 82 µM (active). Moreover, the result in assay [2] and in [6] was inactive.

`NS(=O)(=O)C(F)(F)C(F)(F)C(F)(F)C(F)(F)C(F)(F)C(F)(F)C(F)(F)C(F)(F)F`: in assay [1], the compound was called inactive. In addition, the concentration at half-maximal activity (AC50) in assay [2] was 38 µM (active).

Regarding `CCCCCCCCOC(=O)c1ccccc1C(=O)OCCCCCCCC`, the outcome in assay [3], in assay [4], in assay [5], in assay [1], in assay [2] and in [6] was inactive.

As to `CO/C=C(/C(=O)OC)c1ccccc1COc1cccc(C(F)(F)F)n1`, the half-maximal activity concentration (AC50) in assay [3] was 0.0992 µM (active); in [2], 28.7 µM (active). Also, the result in [4] and in assay [5] was inactive.

Turning to `Cc1ccccc1CO[C@@H]1C[C@@]2(C(C)C)CC[C@]1(C)O2`, the compound was called inactive in assay [7], in [12], in assay [9], in assay [11], in [1] and in [2]. In addition, the result in assay [6] was inactive. The AC50 in [10] was 7.69 µM (active).

Consider `CCSC(=O)N(CC)C1CCCCC1`, for which the result in [12], in assay [8], in [10], in assay [11], in assay [3] and in assay [1] was inactive. In [2], the compound was called inactive. The half-maximal activity concentration (AC50) in [9] is 7.96 µM (active); in [4], 32.1 µM (active); in assay [5], 35.2 µM (active).

`C=CC(N)=O`: the result in [3], in assay [4], in assay [1] and in [2] was inactive.

Regarding `ClC1=C(Cl)[C@]2(Cl)[C@@H]3[C@H]4C[C@H]([C@@H]5O[C@H]45)[C@@H]3[C@@]1(Cl)C2(Cl)Cl`, the AC50 in assay [3] is 60.9 µM (active); in assay [4], 78.7 µM (active); in assay [5], 72.4 µM (active); in [1], 4.96 µM (active).

Turning to `Nc1ccc(-c2ccc(N)cc2)cc1`, the compound was called inactive in assay [1] and in assay [2].

With `CC#Cc1cc(C)nc(Nc2ccccc2)n1`, the compound was called inactive in assay [1] and in assay [2].

Turning to `Oc1ccc(C(c2ccc(O)cc2)(C(F)(F)F)C(F)(F)F)cc1`, the outcome in [3], in assay [4], in assay [6] and in assay [17] was inactive. The AC50 was 45 µM (active) in [2]; 9.41 µM (active) in assay [13]; 12.2 µM (active) in assay [14]; 24.6 µM (active) in assay [15]; 9.68 µM (active) in [16].

For the compound `CCCCCCCCCC[N+](C)(C)CCCCCCCCCC`, the AC50 in assay [3] is 1.82 µM (active); in assay [4], 2.44 µM (active); in [5] it was 1.94 µM (active); in assay [2] it was 39.7 µM (active). For the same compound, in assay [6], the outcome was inactive.

Regarding `CCNc1nc(NC(C)C)nc(SC)n1`, the AC50 was 9.24 µM (active) in [7]; 8.73 µM (active) in [9]; 34.3 µM (active) in assay [4]; 33.3 µM (active) in [5]; 76.9 µM (active) in assay [2]. The result in assay [12], in assay [10], in assay [11], in [3] and in [1] was inactive.

Regarding `Clc1ccc(C(Cl)(Cl)Cl)cc1`, the AC50 is 94.7 µM (active) in assay [3], 77.8 µM (active) in assay [4] and 86.5 µM (active) in assay [5]. For the same compound, the call in assay [2] and in [6] was inactive.

For `CN(C)c1nc(=O)n(C2CCCCC2)c(=O)n1C`, the compound was called inactive in [12], in assay [10], in assay [11], in [18] and in [2].

For the compound `CC1=C2C[C@H]3[C@@H](CC=C4C[C@@H](O)CC[C@@]43C)[C@@H]2CC[C@]12O[C@@H]1C[C@H](C)CN[C@H]1[C@H]2C`, the outcome in assay [3], in assay [4], in assay [5] and in [1] was inactive. Besides, the AC50 in assay [2] is 44.8 µM (active).
